Measured values published in the supplement of paper PMC10849652.
The full data set covers some 7,900 targets. This sample favours those with a hit. About 0.6% of all pairs of compound and target were hits. Unmarked numbers belong to inactive results.

Experiments:
Test in all cases: log2 fold change, soluble protein after heating vs DMSO (PISA); higher = thermal stabilisation; K562 cells, 10 uM, 30 min; active = over 0.2 and 3.5 SD of the protein, either way, in both replicates (recomputed)
[1] = compound: CS(=O)(=O)c1ccc(-c2cnc(N)c(C(=O)Nc3ccccc3)n2)cc1
Method in brief: (§1)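 K562 cells at 2×10^6 cells/mL were treated for 30 min with 10 μM compound, and aliquots were heated for 3 min over 48°C-58°C before pooling. Extraction used PBS with 0.5% NP-40 at 4°C, and soluble protein was the supernatant after 21,000xg for 90 min, measured by TMTpro 16plex LC-MS/MS with channel sums equalised. Thermal stability values, relative to control samples and from duplicates, are log2 fold changes.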

crizotinib = compound: C[C@@H](Oc1cc(-c2cnn(C3CCNCC3)c2)cnc1N)c1c(Cl)ccc(F)c1Cl [crizotinib]
Method in brief: as §1

[2] = compound: C[C@@H]1COCCN1C2=NC(=NC(=C2)C3(CC3)S(=O)(=O)C)C4=C5C=CNC5=CC=C4
Method in brief: as §1

[3] = compound: C[C@H](C1=CC=C(C=C1)C(=O)NC2=C3C=CNC3=NC=C2)N
Method in brief: as §1

duvelisib = compound: C[C@H](Nc1ncnc2nc[nH]c12)c1cc2cccc(Cl)c2c(=O)n1-c1ccccc1 [duvelisib]
Method in brief: as §1

gandotinib = compound: Cc1cc(Nc2cc(CN3CCOCC3)c3nc(C)c(Cc4ccc(Cl)cc4F)n3n2)n[nH]1 [gandotinib]
Method in brief: as §1

tozasertib = compound: Cc1cc(Nc2cc(N3CCN(C)CC3)nc(Sc3ccc(NC(=O)C4CC4)cc3)n2)n[nH]1 [tozasertib]
Method in brief: as §1

[4] = compound: Cc1cc(SCc2sc(-c3ccc(C(F)(F)F)cc3)nc2C)ccc1OCC(=O)O
Method in brief: as §1

doramapimod = compound: Cc1ccc(-n2nc(C(C)(C)C)cc2NC(=O)Nc2ccc(OCCN3CCOCC3)c3ccccc23)cc1 [doramapimod]
Method in brief: as §1

ispinesib = compound: Cc1ccc(C(=O)N(CCCN)[C@@H](c2nc3cc(Cl)ccc3c(=O)n2Cc2ccccc2)C(C)C)cc1 [ispinesib]
Method in brief: as §1

Sequence of UniProt Q9P2B2 (Q9P2B2 whole entry, looked up): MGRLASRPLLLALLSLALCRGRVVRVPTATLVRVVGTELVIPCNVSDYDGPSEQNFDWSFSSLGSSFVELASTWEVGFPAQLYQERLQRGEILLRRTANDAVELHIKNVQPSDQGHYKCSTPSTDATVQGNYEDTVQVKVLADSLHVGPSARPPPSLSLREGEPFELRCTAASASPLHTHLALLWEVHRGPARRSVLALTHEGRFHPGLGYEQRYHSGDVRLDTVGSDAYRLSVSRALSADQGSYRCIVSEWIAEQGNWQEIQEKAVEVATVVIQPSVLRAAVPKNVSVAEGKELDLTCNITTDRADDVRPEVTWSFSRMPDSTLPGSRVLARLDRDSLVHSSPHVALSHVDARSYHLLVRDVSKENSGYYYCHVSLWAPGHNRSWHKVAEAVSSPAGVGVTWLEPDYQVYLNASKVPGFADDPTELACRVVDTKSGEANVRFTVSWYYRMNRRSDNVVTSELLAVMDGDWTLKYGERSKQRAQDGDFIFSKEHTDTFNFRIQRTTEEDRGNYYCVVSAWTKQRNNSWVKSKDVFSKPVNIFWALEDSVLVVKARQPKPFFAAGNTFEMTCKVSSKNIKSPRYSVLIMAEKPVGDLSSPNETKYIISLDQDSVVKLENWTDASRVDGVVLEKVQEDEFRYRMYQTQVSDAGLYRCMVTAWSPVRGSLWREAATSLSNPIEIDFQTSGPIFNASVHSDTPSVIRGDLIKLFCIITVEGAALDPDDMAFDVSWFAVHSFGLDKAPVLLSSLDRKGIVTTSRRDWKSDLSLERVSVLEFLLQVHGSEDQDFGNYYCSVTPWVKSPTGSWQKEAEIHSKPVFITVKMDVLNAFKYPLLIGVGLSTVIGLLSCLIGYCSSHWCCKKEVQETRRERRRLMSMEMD
Sequence of UniProt Q96A00 (Q96A00 whole entry, looked up): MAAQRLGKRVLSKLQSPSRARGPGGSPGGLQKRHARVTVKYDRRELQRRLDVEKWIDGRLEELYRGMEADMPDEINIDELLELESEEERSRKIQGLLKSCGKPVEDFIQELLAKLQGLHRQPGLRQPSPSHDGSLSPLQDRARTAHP
Sequence of UniProt P42785 (P42785 whole entry, looked up): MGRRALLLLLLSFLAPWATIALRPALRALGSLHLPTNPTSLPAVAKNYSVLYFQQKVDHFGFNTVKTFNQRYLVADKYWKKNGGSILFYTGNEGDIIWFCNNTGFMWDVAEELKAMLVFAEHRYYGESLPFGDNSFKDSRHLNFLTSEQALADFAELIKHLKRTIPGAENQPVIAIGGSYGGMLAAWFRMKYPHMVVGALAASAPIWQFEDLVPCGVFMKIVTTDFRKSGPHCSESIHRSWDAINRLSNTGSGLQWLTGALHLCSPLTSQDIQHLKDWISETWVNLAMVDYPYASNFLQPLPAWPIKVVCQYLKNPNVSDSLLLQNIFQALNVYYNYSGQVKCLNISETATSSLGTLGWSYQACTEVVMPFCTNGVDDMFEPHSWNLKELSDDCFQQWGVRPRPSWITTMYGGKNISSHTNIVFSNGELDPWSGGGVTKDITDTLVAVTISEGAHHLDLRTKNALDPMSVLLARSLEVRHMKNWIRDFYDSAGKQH
Sequence of UniProt Q6L8Q7 (Q6L8Q7 whole entry, looked up): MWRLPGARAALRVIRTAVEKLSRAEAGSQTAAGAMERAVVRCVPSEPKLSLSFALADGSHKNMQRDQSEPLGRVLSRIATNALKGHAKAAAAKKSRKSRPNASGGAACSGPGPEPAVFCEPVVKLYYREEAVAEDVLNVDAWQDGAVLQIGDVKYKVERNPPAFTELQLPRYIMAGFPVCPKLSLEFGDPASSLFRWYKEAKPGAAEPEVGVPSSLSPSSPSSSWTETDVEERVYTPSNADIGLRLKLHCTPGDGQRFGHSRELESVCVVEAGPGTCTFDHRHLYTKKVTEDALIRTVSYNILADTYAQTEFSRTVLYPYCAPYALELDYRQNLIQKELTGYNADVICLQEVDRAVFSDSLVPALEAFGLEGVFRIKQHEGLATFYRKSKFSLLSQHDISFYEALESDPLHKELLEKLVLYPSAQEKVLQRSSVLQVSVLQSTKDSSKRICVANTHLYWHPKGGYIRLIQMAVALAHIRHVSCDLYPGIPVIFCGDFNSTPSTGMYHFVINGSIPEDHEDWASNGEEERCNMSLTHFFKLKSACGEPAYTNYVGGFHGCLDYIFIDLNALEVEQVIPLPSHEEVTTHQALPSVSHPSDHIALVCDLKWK
Sequence of UniProt Q9Y3E5 (Q9Y3E5 whole entry, looked up): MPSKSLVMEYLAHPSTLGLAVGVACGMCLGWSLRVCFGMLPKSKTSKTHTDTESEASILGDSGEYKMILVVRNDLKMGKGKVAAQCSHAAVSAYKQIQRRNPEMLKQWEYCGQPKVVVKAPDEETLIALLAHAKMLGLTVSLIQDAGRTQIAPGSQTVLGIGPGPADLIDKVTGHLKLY
Sequence of UniProt Q86TB9 (Q86TB9 whole entry, looked up): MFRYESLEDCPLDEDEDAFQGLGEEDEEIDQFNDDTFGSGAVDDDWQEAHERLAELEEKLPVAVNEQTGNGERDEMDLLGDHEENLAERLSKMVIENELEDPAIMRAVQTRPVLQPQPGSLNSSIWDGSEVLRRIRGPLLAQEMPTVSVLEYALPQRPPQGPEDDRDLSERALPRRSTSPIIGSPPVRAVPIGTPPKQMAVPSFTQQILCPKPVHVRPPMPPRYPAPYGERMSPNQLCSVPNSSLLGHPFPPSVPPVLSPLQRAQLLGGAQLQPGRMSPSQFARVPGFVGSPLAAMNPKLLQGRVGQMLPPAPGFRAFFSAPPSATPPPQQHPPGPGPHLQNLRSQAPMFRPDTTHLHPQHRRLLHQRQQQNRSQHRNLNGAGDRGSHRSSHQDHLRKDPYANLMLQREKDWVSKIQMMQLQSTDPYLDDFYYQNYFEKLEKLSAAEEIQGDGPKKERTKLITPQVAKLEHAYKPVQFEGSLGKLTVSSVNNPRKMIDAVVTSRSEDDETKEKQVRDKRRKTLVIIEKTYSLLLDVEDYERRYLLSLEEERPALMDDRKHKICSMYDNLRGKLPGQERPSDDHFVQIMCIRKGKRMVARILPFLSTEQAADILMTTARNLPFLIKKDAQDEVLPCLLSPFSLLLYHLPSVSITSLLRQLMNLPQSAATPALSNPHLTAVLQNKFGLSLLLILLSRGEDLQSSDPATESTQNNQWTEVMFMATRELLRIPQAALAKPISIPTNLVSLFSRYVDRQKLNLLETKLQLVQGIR
Sequence of UniProt P0CG38 (P0CG38 whole entry, looked up): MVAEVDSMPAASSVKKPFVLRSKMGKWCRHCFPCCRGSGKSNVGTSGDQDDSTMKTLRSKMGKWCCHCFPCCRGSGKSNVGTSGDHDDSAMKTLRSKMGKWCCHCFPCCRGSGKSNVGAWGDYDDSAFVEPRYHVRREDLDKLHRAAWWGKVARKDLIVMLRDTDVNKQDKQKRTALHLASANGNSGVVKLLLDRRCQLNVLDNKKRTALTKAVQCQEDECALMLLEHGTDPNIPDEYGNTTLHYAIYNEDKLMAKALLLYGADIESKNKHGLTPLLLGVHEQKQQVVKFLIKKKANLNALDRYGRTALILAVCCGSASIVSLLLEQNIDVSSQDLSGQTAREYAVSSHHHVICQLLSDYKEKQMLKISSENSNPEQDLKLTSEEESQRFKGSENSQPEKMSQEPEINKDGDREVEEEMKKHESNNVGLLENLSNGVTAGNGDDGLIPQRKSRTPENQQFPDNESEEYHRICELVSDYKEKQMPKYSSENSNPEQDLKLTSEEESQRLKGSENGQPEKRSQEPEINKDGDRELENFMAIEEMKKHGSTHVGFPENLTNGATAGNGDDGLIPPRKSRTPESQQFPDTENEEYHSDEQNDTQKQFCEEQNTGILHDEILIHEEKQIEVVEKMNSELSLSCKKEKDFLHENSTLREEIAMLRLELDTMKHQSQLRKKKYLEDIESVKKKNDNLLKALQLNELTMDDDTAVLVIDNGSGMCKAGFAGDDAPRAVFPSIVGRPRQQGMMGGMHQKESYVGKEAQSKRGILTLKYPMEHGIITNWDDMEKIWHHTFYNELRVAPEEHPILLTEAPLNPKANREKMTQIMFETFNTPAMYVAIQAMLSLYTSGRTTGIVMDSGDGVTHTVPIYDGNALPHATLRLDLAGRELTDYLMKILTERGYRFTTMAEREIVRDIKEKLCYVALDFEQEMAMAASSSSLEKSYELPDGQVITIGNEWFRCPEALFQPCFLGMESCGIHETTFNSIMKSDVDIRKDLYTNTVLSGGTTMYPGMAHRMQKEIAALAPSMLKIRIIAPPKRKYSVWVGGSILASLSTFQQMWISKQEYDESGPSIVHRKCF
Sequence of UniProt Q9H0R6 (Q9H0R6 whole entry, looked up): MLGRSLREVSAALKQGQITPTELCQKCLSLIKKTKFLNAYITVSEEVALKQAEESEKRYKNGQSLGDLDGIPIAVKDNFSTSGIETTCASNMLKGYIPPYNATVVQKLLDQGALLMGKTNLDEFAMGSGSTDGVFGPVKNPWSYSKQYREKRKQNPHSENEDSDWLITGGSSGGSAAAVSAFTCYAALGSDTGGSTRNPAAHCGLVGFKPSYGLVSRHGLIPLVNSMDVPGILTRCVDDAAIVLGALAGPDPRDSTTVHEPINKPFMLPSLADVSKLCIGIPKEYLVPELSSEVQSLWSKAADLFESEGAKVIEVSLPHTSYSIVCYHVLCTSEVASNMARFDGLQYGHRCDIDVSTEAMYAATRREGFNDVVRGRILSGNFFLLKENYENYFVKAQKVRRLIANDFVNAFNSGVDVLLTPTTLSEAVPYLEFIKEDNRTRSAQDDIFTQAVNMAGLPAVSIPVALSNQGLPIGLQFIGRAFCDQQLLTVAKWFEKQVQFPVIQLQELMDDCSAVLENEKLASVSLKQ
Sequence of UniProt Q00577 (Q00577 whole entry, looked up): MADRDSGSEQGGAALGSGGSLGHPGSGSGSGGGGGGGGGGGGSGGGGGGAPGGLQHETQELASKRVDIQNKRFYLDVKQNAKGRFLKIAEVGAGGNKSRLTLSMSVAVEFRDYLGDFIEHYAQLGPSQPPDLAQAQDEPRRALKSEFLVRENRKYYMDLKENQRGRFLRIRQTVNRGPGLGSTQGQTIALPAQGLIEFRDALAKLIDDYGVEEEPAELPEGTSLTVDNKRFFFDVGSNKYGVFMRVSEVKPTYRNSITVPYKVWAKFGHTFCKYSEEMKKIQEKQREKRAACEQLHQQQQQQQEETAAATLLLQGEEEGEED

Row | Target | log2 fold change [1] | log2 fold change (crizotinib) | log2 fold change [2] | log2 fold change [3] | log2 fold change (duvelisib) | log2 fold change (gandotinib) | log2 fold change (tozasertib) | log2 fold change [4] | log2 fold change (doramapimod) | log2 fold change (ispinesib)
1 | PTGFRN (UniProt Q9P2B2) | 0.068 | 0.057 | 0.063 | -0.003 | 0.122 | -0.023 | -0.101 | -0.065 | 0.001 | 0.165
2 | PRMT8 (UniProt Q9NR22) | -0.046 | -0.03 | -0.043 | 0.024 | 0.012 | -0.047 | -0.024 | 0.045 | -0.021 | 0.13
3 | PATL1 (UniProt Q86TB9) | -0.014 | -0.201 | -0.037 | 0.122 | -0.002 | -0.139 | -0.014 | 0.039 | 0.12 | -0.339 (active)
4 | PTRH2 (UniProt Q9Y3E5) | 0.02 | 0.081 | 0.061 | -0.098 | 0.051 | -0.02 | 0.001 | -0.001 | -0.074 | 0.181
5 | PECAM1 (UniProt P16284) | 0.086 | 0.145 | 0.157 | 0.034 | 0.08 | -0.001 | -0.105 | -0.03 | -0.025 | 0.099
6 | QRSL1 (UniProt Q9H0R6) | 0.046 | -0.04 | 0.212 (active) | -0.023 | 0.033 | 0.082 | -0.025 | 0.024 | -0.015 | -0.049
7 | PRKAR1B (UniProt P31321) | 0.137 | 0.132 | 0.071 | 0.123 | 0.199 | 0.095 | 0.136 | -0.011 | -0.03 | -0.072
8 | PRKACB isoform 2 (UniProt P22694) | -0.009 | -0.145 | 0.033 | -0.039 | 0.009 | -0.091 | -0.02 | 0.047 | 0.028 | -0.043
9 | PRCP (UniProt P42785) | 0.012 | -0.078 | -0.088 | -0.037 | 0.045 | 0.006 | 0.036 | -0.037 | -0.034 | -0.096
10 | PDE12 (UniProt Q6L8Q7) | 0.047 | 0.032 | 0.088 | -0.133 | 0.069 | 0.027 | -0.007 | 0 | -0.027 | 0.065
11 | PCYT1B (UniProt Q9Y5K3) | -0.008 | -0.109 | 0.147 | -0.109 | -0.019 | -0.088 | 0.024 | 0.044 | -0.036 | 0.12
12 | PURA (UniProt Q00577) | -0.064 | 0.03 | -0.44 | 0.287 | -0.165 | 0.334 | 0.069 | -0.012 | 0.063 | -0.143
13 | PPP1R14A (UniProt Q96A00) | 0.078 | 0.011 | 0.005 | 0.003 | 0.06 | 0.106 | -0.017 | -0.049 | -0.086 | 0.319
14 | POTEI (UniProt P0CG38) | -0.009 | 0.109 | 0.241 | -0.096 | 0.019 | -0.019 | 0.032 | -0.021 | -0.739 (active) | 0.131
15 | POMK (UniProt Q9H5K3) | -0.013 | -0.044 | -0.034 | 0.086 | 0.062 | 0.027 | 0.024 | 0.092 | 0.108 | -0.203
